# Source: PubChem (National Center for Advancing Translational Sciences (NCATS))
# Sampled rows, rich in hits. Any-hit rate of the full collection: about 2.2%.
# Nrf2 activator = activates Nrf2 signaling; Potency, µM (titrated, usually from 46.1 µM), for the others: at the highest dose activation, hits mostly activators; actives 0.31% (n = 410,000); AREc32 ARE-luciferase reporter (MCF7-derived line), luminescence, 24 h; note: % of control where 0% means no effect; nearly all actives have a fitted effect of over 65% in size
#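 ARE activation measured as luciferase luminescence (Steady-Glo, 30 min RT) in AREc32_Fluc cells after 24 hr compound exposure at 37 deg C, 5% CO2; cells seeded overnight at 1000/well in OPTI-MEM, 5% FBS.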
# Nrf2 block = inhibitors of Nrf2 signaling; actives 2.1% (n = 360,000); A549 ARE-Fluc reporter, luciferase luminescence, 18-24 h; Potency, µM (titrated, usually from 46 µM), for the others: at the highest dose activity change, negative = inhibition, hits mostly inhibitors; note: % is set by controls: 0 for no effect and ±100 for the full control effect; nearly all actives have a fitted effect of over 60% in size
#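 In this cell-based qHTS, ARE-driven firefly luciferase in A549 cells reports Nrf2 activity; the luminescent signal after BugLite lysis is the measured value, with a prior CellTiter-Fluor read for cell health.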
# Pin1 inhibitor = blocks the human prolyl isomerase Pin1; Q13526; Pin1 FP peptide displacement, HiFluor488, 10 min; Potency, µM (highest dose often 115 µM), for inactives: at the top dose activity, negative = inhibition, usual class: inhibitors; actives 0.009% (n = 390,000); AID 504891; active = well fitted inhibition curve with a large enough effect in the polarisation, with a control signal flat, not every such curve was filed as active; inconclusive = small, poorly fitted or top-dose-only effect, or effect the other way, or a change in a side signal; inactive = no such curve, though single readings can be large or run the other way; the % refers to the polarisation; note: % is set by controls: 0 for no effect and ±100 for the full control effect
# Target sequence (Q13526 whole entry, looked up): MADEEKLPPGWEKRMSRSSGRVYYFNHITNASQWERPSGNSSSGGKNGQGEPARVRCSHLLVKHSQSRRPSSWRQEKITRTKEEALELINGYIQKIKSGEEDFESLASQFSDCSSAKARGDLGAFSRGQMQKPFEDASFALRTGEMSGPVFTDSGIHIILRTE
# A549 tox = counter-screen for Nrf2 inhibitors: cytotoxicity in A549 cells; A549 ARE-Fluc cells, CellTiter-Fluor viability, 18-24 h; Potency, µM (series often up to 46 µM), inactives show at the highest dose activity change, negative = cytotoxicity, most hits filed as inhibitors; actives 0.16% (n = 390,000); AID 504648; note: % is set by controls: 0 for no effect and ±100 for the full control effect
#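 A549 ARE_Fluc cells in 5% FBS OPTI-MEM were exposed to compounds in concentration-response for 18-24 h at 37 deg C. Viability was read by CellTiter-Fluor fluorescence (Ex 405/Em 525) after 30 min, before the luciferase read.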
# Starred values were filed as active, the others as inactive; ? = inconclusive; . = no result shown; [ ] = dose if it differs, or a comment. Unless noted, calls come from the whole dose curve; as a rule, active = well fitted curve in the direction sought with a large enough effect; inconclusive = small, poorly fitted or top-dose-only effect, or another doubt; inactive = no such curve, though single readings can be large; an effect the other way counts as inactive or inconclusive. Potency is the fitted concentration of half-maximal effect.
SMILES,Nrf2 activator,Nrf2 block,Pin1 inhibitor,A549 tox
CS(=O)(=O)c1ncc(Cl)c(C(=O)N(Cc2ccc(Cl)cc2)Cc2ccco2)n1,-4%,23µM*,1%,?
COc1ccc(-c2c([C@H]3[C@H]4C=CC[C@@H](C)[C@@H]4C(=O)N3Cc3ccccc3)ccc3ccccc23)cc1OC,7%,18µM*,5%,?
CCOc1cc(CNCCSc2nnnn2C)cc(Br)c1OCc1ccccc1F,5%,23µM*,4%,?
O=C(Nc1nc(-c2ccccn2)cs1)c1ccc(F)c(S(=O)(=O)N2CCOCC2)c1,3%,8.2µM*,-5%,?
CSc1ncc(Cl)c(C(=O)Nc2cccnc2)n1,11µM*,2%,3%,-6%
Cc1ccc(CNC(=O)c2cnn3c(C)c(Cc4c(F)cccc4Cl)c(C)nc23)cc1,-1%,.,6%,5%
O=S(=O)(Nc1ccc(C(F)(F)F)cc1)c1ccc2c(c1)OCCO2,0%,?,-3%,0%
CCC(=O)N1CCc2cc(Br)cc(S(=O)(=O)N3CCC(C(=O)Nc4ccc(OC)cc4)CC3)c21,4%,.,11%,4%
Cc1cccc(CNc2ncnc3ccc(-c4ccoc4)cc23)c1,-1%,18µM*,2%,-16%
CCOC(=O)c1c(C)[nH]c(C=O)c1Cc1cccc(Cl)c1,0%,26µM*,-1%,?
CNC(=O)COc1ccccc1C(=O)Nc1ccc2c(c1)oc1ccccc12,-2%,7.3µM*,25%,2%
COc1ccc(C2NC(=S)NC3=C2CCCC3=C2SCCS2)cc1 (stereo not drawn),3.2µM*,?,13%,-21%
c1ccc(C2=Nn3c(nnc3-c3cccs3)SC2)cc1,?,-9%,14%,-1%
CCCN1C(=O)C(O)(CC(=O)c2ccc(OC)c(OC)c2)c2ccccc21 (stereo not drawn),4%,-8%,1%,-2%
Clc1ccc(CSc2nnc(Cn3cnc4ccccc43)o2)cc1,-1%,8.2µM*,-2%,-14%
Cc1oc(-c2ccc(Cl)cc2)nc1CS(=O)CC(=O)N1CCN(c2cccc(C(F)(F)F)c2)CC1 (stereo not drawn),-4%,.,0%,-14%
COc1ccccc1OCC(=O)Nc1ccncc1,4%,-20%,0%,-2%
CC(=O)c1c(C)nn(CC(O)COc2ccc3c(c2)CCC3)c1C (stereo not drawn),0%,9.2µM*,-2%,2%
COc1ccc(CCN2C(=O)c3ccccc3C2c2nnnn2-c2c(C)cccc2C)cc1OC (stereo not drawn),0%,.,.,.
CCn1c(NCc2ccc(OC)c(OC)c2)nc2ccccc21,3%,?,-7%,-12%
CN1CCN(c2ncnc3c2[nH]c2ccc(F)cc23)CC1,5%,-6%,-1%,3%
CCc1ccccc1NC(=O)CN1CCN(C(=O)CNC(=O)Cc2cccc3ccccc23)CC1,0%,15µM*,-6%,-5%
COc1ccc(N2CCN(C(=O)Nc3cccc(C(F)(F)F)c3)CC2)cc1,0%,21µM*,-1%,-18%
CCc1cccc(C)c1NC(=O)CCCSc1nc2ccccc2s1,3%,?,-1%,0%
CN1CCN(C(=S)c2ccc(OCC(=O)Nc3cccc(C(F)(F)F)c3)cc2)CC1,3%,15µM*,1%,-9%
SMILES,Nrf2 activator,Nrf2 block,Pin1 inhibitor,A549 tox
CCN(c1ccccc1)S(=O)(=O)c1ccc(C(=O)Nc2nnc(COC)o2)cc1,-1%,23µM*,-10%,-16%
O=C1c2cccc(OCC(=O)N3CCCc4ccccc43)c2CCN1Cc1ccc(F)cc1,1%,-24%,11%,-2%
COc1ccc(NS(=O)(=O)c2ccc(N3CCCC3=O)cc2)cn1,-1%,?,0%,-9%
CC(C)S(=O)(=O)N1CCN(c2nc(-c3cccs3)nc3ccccc23)CC1,.,?,6%,2%
COc1ccc2c(c1)C(=O)CCC2c1ccccc1 (stereo not drawn),0%,8%,1%,4%
Cc1ccc(CNc2ncnc3cc(Cl)ccc23)cc1,24%,21µM*,5%,-5%
Cc1cccc2cc(C#N)c(NCCNC(=O)NC3CCCCC3)nc12,0%,9.2µM*,4%,-10%
CCN(CC)CCCNC(=O)c1nn(C)c2c1CS(=O)(=O)c1ccccc1-2,0%,18µM*,-7%,-3%
Cc1ccc(NC(=O)Nc2nnc(N(C)Cc3ccccc3)s2)cc1,0%,12%,-8%,9%
Cc1ccc(-c2csc(NC(=O)c3cccc(S(=O)(=O)N4CCN(C)CC4)c3)n2)cc1,3%,-19%,5%,-6%
CCOC(=O)C(=CNc1ccc2c(c1)nnn2-c1ccc(Cl)cc1)C(=O)OCC,4%,29µM*,11%,?
O=C(Nc1ccccc1O)c1ccc(C(=O)c2ccccc2)o1,13µM*,16%,-8%,0%
COc1ccc(C(=O)NCCCNC(=O)c2cccnc2)cc1OC,0%,10µM*,3%,1%
CC(=O)c1ccc(N2CCN(c3ncc(C(F)(F)F)cc3Cl)CC2)cc1,0%,?,0%,0%
O=C(CSc1cccc[n+]1[O-])Nc1cc2c(cc1Cl)C(=O)c1ccccc1C2=O,7%,?,-4%,12%
CCOc1ccc(NC(=O)CC2C(=O)OCCN2CC)cc1 (stereo not drawn),7%,12%,-2%,-3%
CC(=O)NC(CC(=O)OCC(=O)N1CCN(S(=O)(=O)c2ccc(C)cc2C)CC1)c1ccccc1 (stereo not drawn),1%,21µM*,12%,4%
CCn1nnc2cc(C(=O)Nc3cc(C)ccc3C)ccc21,-1%,?,-1%,7%
COc1ccc(-c2ccc(C)cc2)cc1C1C2C=CCC(C)C2C(=O)N1Cc1ccccc1 (stereo not drawn),.,6%,-1%,2%
O=c1[nH]c(Nc2ccccc2Cl)cc2ccccc12,14%,-3%,-3%,-2%
Cc1ccc(S(=O)(=O)NCc2ccc(C(=O)N3CCN(c4ccccc4)CC3)cc2)cc1,0%,23µM*,-1%,-5%
Cc1cc2c(NC3CCCCC3)ncnc2s1,3%,12µM*,-2%,-12%
CC(=O)Nc1sc2c(c1-c1cc3ccccc3[nH]1)CCNC2,.,.,-38%,.
CCn1cc(C(=O)N2CCN(c3cccc(Cl)c3)CC2)c(=O)c2cc(S(=O)(=O)N3CCC(C)CC3)ccc21,0%,21µM*,-4%,-4%
O=C(c1cccs1)N(C(=O)c1cccs1)c1ccc(Br)cn1,?,?,-6%,?
CC(C)(C)Nc1ncnc2sc(-c3ccccc3)cc12,1%,12µM*,-1%,?
CCc1ccc(-n2nc(CO)c(C(=O)NC)n2)cc1,7%,3%,-4%,-2%
Cc1ccccc1C(=O)NNC(=S)Nc1cccc(C(F)(F)F)c1,-2%,12µM*,-1%,?
C(=N/n1c2ccccc2c2ccccc21)/c1ccco1,3.2µM*,.,-2%,12%
